# Pf growth 48h = Primary qHTS for delayed death inhibitors of the malarial parasite plastid, 48 hour incubation. Potency, µM (highest dose often 28.7 µM), inactives show at the highest dose activity change, negative = inhibition, usual class: inhibitors. 310,000 tested, 5.9% active. P. falciparum luciferase growth in erythrocytes, 48 h. AID 504832, 2011
#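 Luciferase-expressing P. falciparum in infected erythrocytes (2% hematocrit, 0.1% parasitemia final) in RPMI 1640/0.5% Albumax were exposed to compound for 48 hours at 37 C, 5% CO2; growth read as luminescence.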
# HCV inh = qHTS Assay for Inhibitors of Hepatitis C Virus (HCV). Huh7.5.1 HCVcc-Cre infection, luciferase reporter, 44 h. Potency, µM (series often up to 41.8 µM), for inactives: top-dose activity change, negative = inhibition, most hits filed as inhibitors. 340,000 tested, 3.4% active
#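 Seed cells (1,000/well) for 4 h; treat with compound and infect with HCVcc-Cre, moi about 0.5. Incubate 44 h, then detect luciferase activity.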
# Pf growth 96h = Primary qHTS for delayed death inhibitors of the malarial parasite plastid, 96 hour incubation; Potency, µM (titrated, usually from 28.7 µM), for inactives: top-dose activity change, negative = inhibition, most hits filed as inhibitors; P. falciparum luciferase reporter growth, 96 h; 320,000 tested, 6.9% active
#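 Parasite growth measured via integrated firefly luciferase reporter in P. falciparum. Infected erythrocytes at 2% hematocrit, 0.05% parasitemia final were treated 96 hours at 37 C under 5% CO2, and luminescence was read.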
# AMA1-RON2 inh = qHTS for Inhibitors of AMA1-RON; Towards Development of Antimalarial Drug Lead: Primary Screen; 360,000 tested, 0.2% active; Potency, µM (series often up to 58.2 µM), without a hit: at the highest dose activity change, negative = inhibition, actives largely listed as inhibitors; AID 720542, 2013; Plasmodium falciparum AMA1 (3D7) - RON2 peptide interaction; AlphaScreen AMA1-biotinylated RON2 peptide binding;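 note: 0% = vehicle wells and -100% = peptide control; nearly all actives have a fitted effect of over 45% in size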
#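 AMA1 (3D7) with his tag at 25 nM final met compounds first, then biotinylated RON2 peptide at 25 nM; detection used donor plus acceptor beads, 10 µg/mL apiece, read by AlphaScreen after 30 min at room temperature.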
# Numbers without * were called inactive; ? = inconclusive; . = no result shown; [ ] = another dose, or the depositor's remark. An excerpt weighted towards active compounds, which were near 11% of everything screened. Calls come from the whole dose curve; as a rule, active = well fitted curve in the direction sought with a large enough effect; inconclusive = small, poorly fitted or top-dose-only effect, or another doubt; inactive = no such curve, though single readings can be large; an effect the other way counts as inactive or inconclusive. Unless noted, % is set by controls: 0 for no effect and ±100 for the full control effect; potency is the fitted concentration of half-maximal effect.
SMILES,Pf growth 48h,HCV inh,Pf growth 96h,AMA1-RON2 inh
Cc1cc(=O)n2nc(N3CCCC(C(=O)NC4CCC(C)CC4)C3)sc2n1 (centres undefined),?,-1%,5%,19%
Cc1cc(=O)[nH]c2c(C)cc(S(=O)(=O)N3CCCCC3)cc12,-6%,6%,13µM*,-12%
CC(C)C[C@@H](COc1ccccc1)N1CCN(Cc2ccccc2)CCC1=O,?,-15%,?,-12%
O=c1[nH][nH]c(=O)c2c1[nH]c(=S)n2Cc1ccccc1,.,-24%,.,3%
CCOC(=O)c1c(C)[nH]c(C(=O)CSc2nnc(C3CC3)n2N)c1C,0.33µM*,?,.,6%
COc1ccc(Nc2nc3c([nH]2)c(=O)[nH]c(=O)n3C)cc1,3%,12%,13µM*,1%
Cc1c(-n2c(SCC(=O)C(C)(C)C)nc3ccccc3c2=O)c(=O)n(-c2ccccc2)n1C,?,22%,-43%,1%
CN1C(=O)C2(OCC(COc3ccc(Cl)cc3)O2)c2ccccc21 (centres undefined),2%,-23%,0%,?
COc1cccc(CC(=O)OC(C)C(=O)Nc2ccc(Cl)cn2)c1 (centres undefined),?,-9%,7%,-4%
Cc1nc2sccn2c(=O)c1S(=O)(=O)NCC1CCN(Cc2ccccc2Cl)CC1,-12%,6%,?,0%
CCc1nnc(NS(=O)(=O)c2ccc(NCc3cc(Br)ccc3O)cc2)s1,5%,18%,38%,7%
O=C(C1=C[C@H](C2CCCCC2)C[C@H](OCc2ccc(CO)cc2)O1)N1CCOCC1,-7%,5%,?,4%
COc1ccccc1NC(=O)c1c(N=Cc2c(O)ccc3ccccc23)cnn1C,7.4µM*,?,?,79%
COc1cc(/C=N/Nc2nc3c(c(=O)n(C)c(=O)n3C)n2Cc2ccccc2)ccc1OC(=O)c1ccco1,10µM*,?,9.3µM*,13%
Oc1cccc(/C=N/n2c(C3CCCCC3)n[nH]c2=S)c1,33%,2.2µM*,13%,111%
CCN1CCN(C(C(=O)NC2CCCCC2)c2ccc(Cl)cc2)CC1 (centres undefined),11%,?,.,7%
C/C(N)=C(/C#N)C(=O)COC(=O)[C@@H](NC(=O)c1ccccc1Cl)C(C)C,-4%,8%,0%,8%
COc1cccc(C(=O)Nc2ccc(Oc3cccc(C(F)(F)F)c3)nc2)c1,9.3µM*,7.1µM*,?,5%
COCCn1c(SCC(=O)N2CCCC2)nnc1C(C)C,31%,10%,5.2µM*,4%
O=C(CC(=O)Nc1cccc(Cl)c1Cl)Nc1cccc(Cl)c1Cl,.,-2%,-6%,2%
CC(C)(C)NC(=S)N1CCC(C(=O)c2ccc(Cl)cc2)CC1,-14%,?,3.3µM*,-2%
Cc1sc2nc(CN3CCOCC3)[nH]c(=O)c2c1-c1ccccc1,10%,5%,8%,4%
CC(C)Cc1ccc(CN2CCCC(NC(=O)Cn3cnnn3)C2)cc1 (centres undefined),-7%,-7%,?,0%
O=C(NC1CCCc2c1cnn2-c1ccccc1F)c1ccncc1 (centres undefined),.,.,.,10%
COc1ccc(/C=C/c2onc(C)c2S(=O)(=O)N2CCC(C(=O)N3CCCCCC3)CC2)cc1,4.1µM*,?,?,-8%
SMILES,Pf growth 48h,HCV inh,Pf growth 96h,AMA1-RON2 inh
COc1ccc(-c2cc(C(=O)NCc3cccc(C(F)(F)F)c3)[nH]n2)c(C)c1,.,.,.,3%
COc1ccc(C)cc1NC(=O)C(Sc1nnnn1C)c1ccccc1 (centres undefined),-23%,-25%,24%,-11%
COc1ccc(CSc2cccc3cccnc23)cc1[N+](=O)[O-],69%,-2%,6.6µM*,-12%
Cc1ccc(C(C)C)c(OCC(=O)NCC(c2cccs2)N2CCOCC2)c1 (centres undefined),13µM*,?,10µM*,-2%
Cc1cc(NC(=O)c2cc(-c3ccc(C)c(C)c3)nc3ccccc23)no1,0.83µM*,?,0.74µM*,8%
CN1CCC2(CC1)N=C(c1ccc(F)cc1)C(=S)N2C(=O)c1ccc(C(C)(C)C)cc1,-10%,-7%,-23%,-18%[11.6 µM]
CCOc1ccc(NC(=O)Cn2nnc(-c3ccccc3NC(=O)CC)n2)cc1,-22%,-27%,24%,2%
CC1CCc2c(nc3nc[nH]n3c2=O)C1 (centres undefined),.,6%,1.2µM*,3%
CC(=O)NCCOc1nc(N2CCCCC2)nc(N2CCCCC2)n1,-13%,?,16%,1%
Nc1ccc(C(=O)N2CCN(S(=O)(=O)c3ccc(Br)cc3)CC2)cc1[N+](=O)[O-],?,-17%,8.3µM*,-2%
Cc1cc(-c2ccccc2)nc(N/N=C/c2ccc(N(C)C)cc2)n1,.,13µM*,.,-5%
COc1cc(OC)cc(C(=O)N[C@H](C(=O)Nc2nc3ccc(S(C)(=O)=O)cc3s2)C(C)C)c1,4.7µM*,5%,?,3%
CC(C)(C)c1ccc(O)c(N=Cc2cc(Br)ccc2O)c1,10µM*,-4%,26%,33%
CCc1ccc([C@@H]2C[C@H]3[C@@H](CN2S(=O)(=O)c2ccc(C)cc2)C(=O)C[C@@H](c2ccc(C)cc2)N3S(=O)(=O)c2ccc(C)cc2)cc1,.,.,.,-4%
CN(Cc1ccc(C(C)(C)C)cc1)C(=O)C1CCN(C(=O)Nc2ccccc2)CC1,10µM*,?,13µM*,9%
O=C(O)Cn1c(=O)c(-c2ccccc2)nc2ccccc21,13%,29%,7.4µM*,13%
CC1Nc2ncnc(N3CCc4ccccc4C3)c2N(Cc2ccc(Br)cc2)C1=O (centres undefined),2.1µM*,?,6.6µM*,11%
COc1cc2ccccc2cc1C(=O)Nc1ccc(N2CCN(C)CC2)cc1,?,13µM*,.,-20%
COc1ccccc1-c1csc(C(O)c2cccc(Cl)c2)n1 (centres undefined),.,.,.,19%
COc1ccccc1NC(=O)c1cc2cc(Br)ccc2cc1O,2.9µM*,11µM*,?,6%
CNC(=O)c1c(NC(=O)c2ccc(S(=O)(=O)N3CCCc4ccccc43)cc2)sc2c1CCN(C)C2,?,?,?,-12%
Cc1ccc(-c2nc(N(C)C3CCN(C)CC3)c3ccccc3n2)cc1,.,?,6.6µM*,-14%
CC[C@H]1OC(=O)[C@H](C)[C@@H](O[C@H]2C[C@@](C)(OC)[C@@H](O)[C@H](C)O2)C(C)[C@@H](O[C@@H]2O[C@H](C)C[C@H](N(C)C)[C@@H]2O)[C@](C)(OC)C[C@@H](C)C(=O)[C@H](C)[C@@H](O)[C@]1(C)O (some centres undefined),13µM*,.,1.3µM*,.
CC(=O)c1cc2c(cc1NC(=O)C1CC1)OCO2,19%,11µM*,10%,4%
COc1ccc(OC)c(NC(=O)Nc2cc(C(=O)O)ccc2C)c1,60%,3%,0%,-6%
C=CCn1c(SCC(N)=O)nnc1-c1cccc(Br)c1,10%,10%,14%,-5%
O=C(CSc1n[nH]c(=O)n1-c1ccccc1)N1CCOCC1,-12%,16%,45%,-3%
COc1ccc(C2Nc3ccccc3C(=O)N2Cc2ccco2)cc1COc1ccc(F)cc1 (centres undefined),2.1µM*,?,6.6µM*,-6%
C=C(C)CC(c1ccccc1)N(C(C)=O)c1ccco1 (centres undefined),-13%,12%,7%,2%

# Source: PubChem BioAssay (National Center for Advancing Translational Sciences (NCATS))
